# BAZ2B block – inhibitors of human BAZ2B bromodomain; AlphaScreen BAZ2B-H3K14Ac peptide displacement; 4.4% of 360,000 active; Potency, µM (series often up to 114 µM), inactives show at the top dose activity change, negative = inhibition, actives largely listed as inhibitors; note: % is set by controls: 0 for no effect and ±100 for the full control effect; nearly all actives have a fitted effect of over 60% in size
#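 AlphaScreen displacement: compounds (up to 110uM) incubated 30 min at room temperature with a preformed 50 nM BAZ2B/50 nM biotinylated H3K14Ac peptide complex in PBS pH 7.4 with Tween-20. Donor and acceptor beads at 10 ug/mL final added, 20 min light-protected before reading.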
# Sfp PPTase inh – Sfp phosphopantetheinyl transferase inhibition; Potency, µM, without a hit: largest response in the series, negative = inhibition, usual class: inhibitors; Q9F4F7; 3.5% of 310,000 active; Biochemical Sfp PPTase activity, qHTS; AID 1490;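 note: the enzyme is Sfp with the accession as filed and its product quenches rhodamine fluorescence; 0% = enzyme reaction without inhibitor and -100% = no enzyme wells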
#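 Fluorescence-quenching assay with 15 nM Sfp, 5 uM rhodamine-CoA and 12.5 uM BHQ-2-labelled ybbR peptide in pH 7.6 Hepes/MgCl2 buffer. Enzyme was pre-incubated with compound for 15 min at room temperature. Rate was taken from the 30-min fluorescence change (525/598 nm).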
# G9a inh – G9a (human) methyltransferase inhibition; 8.8% of 350,000 active; Potency, µM (titrated, usually from 102 µM), for inactives: at the top dose activity, negative = inhibition, most hits filed as inhibitors; G9a H3K9 monomethylation, AlphaScreen, 2 h; note: % is set by controls: 0 for no effect and ±100 for the full control effect; nearly all actives have a fitted effect of over 75% in size
# Target sequence (Q96KQ7 913-1193 limits assumed): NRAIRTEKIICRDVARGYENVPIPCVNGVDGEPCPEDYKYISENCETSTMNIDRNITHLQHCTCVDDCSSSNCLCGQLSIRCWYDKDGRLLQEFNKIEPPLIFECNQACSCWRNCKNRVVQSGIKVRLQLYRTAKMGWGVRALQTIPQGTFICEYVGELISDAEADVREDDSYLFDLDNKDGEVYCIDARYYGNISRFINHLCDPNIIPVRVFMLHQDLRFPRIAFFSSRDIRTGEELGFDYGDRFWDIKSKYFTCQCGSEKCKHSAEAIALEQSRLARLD
#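 Methyltransferase reactions run at room temperature for 2 h (20 nM enzyme, 500 nM biotin-H3K9 peptide, 20 uM SAM) after a 15 min compound preincubation; product detected by AlphaScreen beads and anti-H3K9me1 antibody.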
# JMJD2A Tudor inh – JMJD2A Tudor domain (human) inhibition; O75164; AlphaScreen JMJD2A-Tudor / H3K4me3 peptide binding; Potency, µM (highest dose often 114 µM), for inactives: at the top dose activity change, negative = inhibition, usual class: inhibitors; 4.4% of 390,000 active; AID 504339; note: % is set by controls: 0 for no effect and ±100 for the full control effect; nearly all actives have a fitted effect of over 50% in size
# L3MBTL1 inh – inhibitors of human L3MBTL1 | Potency, µM (series often up to 57.1 µM), for the others: at the top dose activity, negative = inhibition, most hits filed as inhibitors | 0.66% of 230,000 active | Q9Y468 | AlphaScreen L3MBTL1–H3K9me1 peptide binding; note: % is set by controls: 0 for no effect and ±100 for the full control effect; nearly all actives have a fitted effect of over 60% in size
#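 AlphaScreen assay: L3MBTL1 (50 nM final) was preincubated 30 min at room temperature with biotinylated H3(1-15)K9me1 peptide (75 nM final), then 30 min with library compounds; streptavidin donor and nickel chelate acceptor beads (10 ug/mL final) added, 30 min dark.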
# HP1b chromo inh – blocks HP1-beta chromodomain binding to methylated histone tails; Potency, µM (doses to about 114 µM), for inactives: at the top dose activity change, negative = inhibition, hits mostly inhibitors; AlphaScreen HP1-beta / biotin-H3K9me3 peptide binding; P83916; 0.56% of 390,000 active; note: nearly all actives have a fitted effect of over 70% in size
# Target sequence (P83916 whole entry, looked up): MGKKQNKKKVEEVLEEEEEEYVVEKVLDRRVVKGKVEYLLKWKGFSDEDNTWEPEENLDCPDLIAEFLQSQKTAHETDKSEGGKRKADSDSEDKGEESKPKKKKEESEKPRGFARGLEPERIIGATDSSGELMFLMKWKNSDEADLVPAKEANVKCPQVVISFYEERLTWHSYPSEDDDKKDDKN
#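 HP1-beta protein (50 nM final) preincubated 30 min at room temperature with biotinylated H3(1-18)K9me3 peptide (50 nM) in PBS pH 7.4, 0.01% Tween-20, then compound added for 30 min. AlphaScreen streptavidin donor/nickel chelate acceptor beads (10 ug/mL final), 30 min dark, luminescence read.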
# Starred values were filed as active, the others as inactive; ? = inconclusive; · = not tested or not shown; ! = not confirmed by another sample; [ ] = remark or other dose. A selection: hits, their analogues and other compounds. The true share with any hit is near 12%. Calls come from the whole dose curve; as a rule, active = well fitted curve in the direction sought with a large enough effect; inconclusive = small, poorly fitted or top-dose-only effect, or another doubt; inactive = no such curve, though single readings can be large; an effect the other way counts as inactive or inconclusive. Potency is the fitted concentration of half-maximal effect.
SMILES,BAZ2B block,Sfp PPTase inh,G9a inh,JMJD2A Tudor inh,L3MBTL1 inh,HP1b chromo inh
O=C(COC(=O)/C=C/c1ccccc1[N+](=O)[O-])NC(=O)NC1CCCC1,-31%,·,?,-36%,-5%,-4%
O=C(COC(=O)c1ccc(Cl)c(S(=O)(=O)NCc2ccccc2)c1)NC1CC1,-3%,·,5%[59 µM],-23%,-5%,16%
O=S(=O)(c1ccc2nc(Nc3ccc(Br)cc3F)ccc2c1)N1CCCC1,-16%,·,-9%[59 µM],-6%,·,38%
O=C1CCN(Cc2ccccc2)C=C1c1ccc(Cl)cc1,·,·,·,-33%,-6%,20%
COc1cc2c(cc1OC)C1(Nc3c-2c(-c2ccccc2)nn3-c2ccccc2)C(=O)Nc2ccccc21 (stereo unspecified),?,6%,79µM*,?,·,-33%
Cc1c(CNCCC2=CCCCC2)c(C(=O)O)c(C)n1Cc1ccccc1,-37%,11%,50µM*,-21%,·,12%
CC1=C(C(=O)Nc2ccc(C)cc2C)C(c2ccc(O)cc2)n2nnnc2N1 (stereo unspecified),-4%,·,-26%[59 µM],-8%,·,25%
O=C(C[C@H]1C[C@H](C(=O)N2CCOCC2)[C@@]2(CCC3CCCC3)c3[nH]c4ccc(Cl)cc4c3CCN2C1=O)NCC12CC3CC(CC(C3)C1)C2,·,·,·,-31%,-6%,0%
COc1ccccc1OCCCCCCN1CCOCC1,50µM*,-28%,13µM*,20µM*,4%,?
Cc1cc2ccccc2cc1CN1CCOCC1,·,14%,-11%[59 µM],3%,9%,25%
C=CCNC(=S)NNC(=O)COc1ccc2cc(Br)ccc2c1,-22%,11%,5%,-9%,-12%,33%
CCOc1ccc(CNC(=O)Cn2nc(C)c3c(C)n(-c4ccc(C)cc4)nc3c2=O)cc1,-32%,-14%,16%,40µM*!,·,16%
CC1(C)CC(=NOC(=O)c2ccccc2)CC(C)(C)N1O,11%,11%,6%[59 µM],-18%,0%,20%
COc1cccc(C(=O)Nc2ccccc2C(=O)NCC2CCCO2)c1 (stereo unspecified),3%,-1%,·,-3%,·,53%
N=C1Sc2ccccc2C2=NCCCN12,·,·,0.11µM*,·,·,·
O=C(Nc1nc2nc(-c3ccccc3)cc(=O)n2[nH]1)c1ccc(F)cc1,79µM*,·,15%[12.7 µM],-10%,-3%,30%
N#C/C(C(=O)c1ccccc1)=C1/SC=C(N)N1c1ccccc1,45µM*,35µM*,?,·,?,·
O=[N+]([O-])c1ccc(/C=N/Nc2ncc(-c3ccccc3)cn2)cc1,-19%,10%,-30%,-9%[11.4 µM],-1%,3%
C[C@@H](NC(=O)[C@@H]1Cc2ccccc2CN1C(=O)OC(C)(C)C)C(=O)NC1CCCCC1,12%,1%,79µM*,-2%,·,39%
COc1ccc(-n2c(C)cc(C(=O)COC(=O)Cn3cnc4ccccc43)c2C)cc1,?,-13%,16µM*,?,-10%,-16%
O=C(NC(=S)NCCc1ccccn1)c1ccco1,-3%,13%,1%,-2%,5%,17%
CNC(=S)NNc1nncc2ccccc12,-14%,22µM*,2.5µM*,-22%,0%,-14%
COc1ccc(CCN2C(=O)CS/C2=N\NC(=O)c2ccc(C(C)(C)C)cc2)cc1OC,-3%,28%,-12%[59 µM],1%[57.1 µM],-5%,41%
COc1ccccc1CN1CCCCC1C(=O)O (stereo unspecified),-9%,16%,-25%,35µM*,0%,57%
Cc1ccccc1-n1c(-c2ccc(=O)[nH]n2)n[nH]c1=S,?,71µM*,18µM*,?,3%,-2%
SMILES,BAZ2B block,Sfp PPTase inh,G9a inh,JMJD2A Tudor inh,L3MBTL1 inh,HP1b chromo inh
CCOc1ccc(-n2c(SCc3ccc(C#N)cc3)nnc2-c2cccnc2)cc1,1%,-11%,-23%,-36%,2%,35%
Cc1ccn2c(=O)nc(SCC(=O)Nc3cccc4ccccc34)nc2c1,-28%,·,-39%,-13%,?,11%
c1ccc2c(-c3cncc4ccccc34)cncc2c1,·,·,·,-20%,·,-4%
O=c1[nH]c2ccc(NCc3ccccc3OCc3ccc(Cl)cc3)cc2[nH]1,22µM*,-28%,25µM*,28µM*,?,?
COc1ccc2c(c1)CC/C(=C/c1cc(OC)c(OC)c(OC)c1)C2=O,-35%,?,-32%[59 µM],-20%,·,29%
CC(=O)Nc1ccc(Nc2nc(-c3c(C)nc4ccccn34)cs2)cc1,·,·,·,79µM*,·,34%
Cc1ccc(NC(=O)C(OC(=O)c2ccc(F)cc2)c2ccccc2)cc1Cl (stereo unspecified),4%,30%,21%[59 µM],-12%,6%,32%
C[C@H]1O[C@@H](n2cnc3c(N)ncnc32)C[C@@H]1OP(=O)(O)OP(=O)(O)OP(=O)(O)O,·,1%,·,·,·,·
COc1ccc2c(c1)Sc1ccccc1N2,20µM*,-4%,3.5µM*,40µM*,?,28µM*
Cc1ccccc1-c1ccc2ncnc(-n3ccnc3)c2c1,·,11%,-37%[0.501 µM],·,·,·
O=C(Nc1ccccc1Br)N1CCN2CCCCC2C1 (stereo unspecified),-11%,·,-23%[59 µM],6%,·,27%
Cc1cc(=O)[nH]c(N=N/C(=N/Nc2ccc(O)cc2)c2ccccc2)n1,10µM*,10%,0.56µM*,56µM*,·,?
Cc1cc(C)c(Nc2cc(S(=O)(=O)O)c(N)c3c2C(=O)c2ccccc2C3=O)c(C)c1,5.6µM*,50µM*,2.8µM*,7.9µM*,16µM*,?
N#Cc1c(NC(=O)CSc2nc(-c3ccccc3)cc(C(F)(F)F)n2)sc2c1CCC2,-8%,5%,-16%[59 µM],-4%[57.1 µM],6%,18%
CC(=O)Nc1ccc(S(=O)(=O)NNC(=O)c2sc(=S)n(C)c2C)cc1,-11%,-21%,0%[59 µM],0.71µM*,6%,13%
O=C1CSC(=S)N1N=Cc1ccc(Cl)s1,·,·,·,28µM*,·,?
O=[N+]([O-])c1cccc(-c2ccc(C(=S)N3CCN(c4ccc(F)cc4)CC3)o2)c1,35µM*,-4%,?,?,-29%,?
C=CCN=c1scc(-c2ccccc2)n1/N=C/c1ccccn1,28µM*,-29%,?,45µM*,-27%,28µM*

# Screening results as filed in PubChem.
